The campaign covered roughly 320,000 compounds. About 2,100 (0.66%) were called active. Another 53% or so got no clear call; they are omitted. Calls follow the shape of the dose curve; as a rule, active = well fitted inhibition curve with a large enough effect in the signal ratio, with a control signal flat (not every such curve was filed as active); inconclusive = small, poorly fitted or top-dose-only effect, or effect the other way, or a change in a side signal; inactive = flat fitted curve, though single readings scatter; the % refers to the signal ratio. The full list was thinned out, with actives kept by preference.
Assay: qHTS Assay for Lipid Storage Modulators in Drosophila S3 Cells;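 as to cell number change: cells counted by Cell Tracker Red CMTPX staining in the red channel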; as to lipid storage change, negative = inhibition: % is scaled to controls: 0 for no effect and ±100 for the full control effect
Settings: BODIPY lipid droplet fluorescence, 18-24 h, cells fed with added oleic acid; cell number change: measured here: cell count max response; series mostly up to 46.1 µM; lipid storage change, negative = inhibition: at the top concentration
Outline: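 Laser-scanning cytometry quantifies lipid droplet accumulation (500–530 nm total intensity; droplet/cell object ratio) in oleic acid-fed (400 uM added) Drosophila S3 cells treated with a concentration series. 20 uM Triacsin C defined 100% inhibition.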
With `COc1ccc(N2C(=O)NC(NC(=O)C(C)(C)C)(C(F)(F)F)C2=O)cc1` (centres undefined) the “outcome” value was “inactive” and the cell number change was -16.8%.
For `Cn1c(=O)c2c(nc(SCc3ccccn3)n2C)n(C)c1=O`, the “lipid storage change, negative = inhibition” value was 14.3% (inactive) and the cell number change was -19.6%.
With `O=C(CSc1nnc2c(n1)[nH]c1ccc(F)cc12)NC1CC1` the Potency was 20600 nM (active) and the cell number change was -6.52%.
In the case of `Cc1ccc(Cn2c(CN3CCOCC3)nc3c2c(=O)n(C)c(=O)n3C)cc1`, the “lipid storage change, negative = inhibition” value is reported as 2.04% (inactive) and the cell number change is reported as 6.6%.
With `COc1ccc(OC)c(/C=C/C(=O)N2CCN(S(=O)(=O)c3cc(C)ccc3C)CC2)c1` the “lipid storage change, negative = inhibition” value was 11.1% (inactive) and the cell number change was 6.55%.
With `COc1ccc(CCNC(=O)CNC(=O)c2ccccc2Br)cc1OC` the “lipid storage change, negative = inhibition” value was -67.8% (inactive) and the cell number change was 19.2%.
In the case of `Clc1cccc(Cl)c1NC1=NCCC1`, the “lipid storage change, negative = inhibition” value is reported as -9.95% (inactive) and the cell number change is reported as 6.79%.
With `CCOc1ccc(S(=O)(=O)Nc2nc3ccccc3nc2-n2ccc(=NC(=O)c3ccccc3C)cc2)cc1` the “lipid storage change, negative = inhibition” value was -19.1% (inactive) and the cell number change was -0.599%.
For `CN(C)c1nc(NCc2ccccc2)nc(N/N=C/c2ccc(Br)cc2)n1`, the “lipid storage change, negative = inhibition” value was -0.957% (inactive) and the cell number change was -3.42%.
With `O=C(CN1CCN(c2ccccc2O)CC1)NC(c1ccccc1)c1ccccc1` the “lipid storage change, negative = inhibition” value was 16.7% (inactive) and the cell number change was 6.07%.
With `C[C@@H]1CCC(=O)N(C[C@@H](C)CSc2ccccc2)CC1` the “outcome” value was “inactive” and the cell number change was 11.7%.
In the case of `Cc1c(C(=O)NCCO)sc2nc3n(c(=O)c12)CCC3`, the “lipid storage change, negative = inhibition” value is reported as -0.957% (inactive) and the cell number change is reported as 20%.
For `CCn1c(SCC(=O)N(C)C2CCS(=O)(=O)C2)nnc1-c1ccccc1` (centres undefined), the “outcome” value was “inactive” and the cell number change was -11.5%.
With `CCCCS(=O)(=O)N1CCC(C(=O)NCC2CCCO2)CC1` (centres undefined) the “outcome” value was “inactive” and the cell number change was 5.96%.
With `Clc1ccc(CN2CCCCCC2)cc1` the “lipid storage change, negative = inhibition” value was 12.2% (inactive) and the cell number change was 7.51%.
In the case of `CCOc1ccc(NC(=O)C2CCCN(S(=O)(=O)c3ccc4[nH]c(=O)ccc4c3)C2)cc1` (centres undefined), the Potency is reported as 20600 nM (active) and the cell number change is reported as 23.6%.
For `O=c1[nH]c(CN2CCN(c3ccc(F)cc3)CC2)nc2ccccc12`, the “lipid storage change, negative = inhibition” value was 9.13% (inactive) and the cell number change was -21.1%.
With `CCCCS(=O)(=O)N1CCCC(C(=O)NCCc2ccccc2)C1` (centres undefined) the “lipid storage change, negative = inhibition” value was -13.4% (inactive) and the cell number change was -7.87%.
With `O=C(O)c1ccc(-c2nc(-c3ccccc3)c(-c3cccs3)[nH]2)cc1` the “lipid storage change, negative = inhibition” value was 13.4% (inactive) and the cell number change was 16.3%.
With `CN(C(=O)CCCN1CCCC1=O)C1CCCN(Cc2ccccc2F)C1` (centres undefined) the “outcome” value was “inactive” and the cell number change was 6.08%.
For `O=C(NNC(=S)NC1CC2C=CC1C2)c1cccnc1` (centres undefined), the “lipid storage change, negative = inhibition” value was 2.66% (inactive) and the cell number change was 2.14%.
In the case of `O=C(COC(=O)c1ccc(NS(=O)(=O)c2ccc(F)c(F)c2)cc1)NCC1CCCO1` (centres undefined), the “lipid storage change, negative = inhibition” value is reported as 9.43% (inactive) and the cell number change is reported as 10.2%.
With `CCOc1ccc(NC(=O)C2CCN(S(=O)(=O)c3ccc4c(c3)NC(=O)C(C)S4)CC2)cc1` (centres undefined) the Potency was 1030 nM (active).
For `CC(C)c1ccc2[nH]c3nc(SCC(=O)NC4CC4)nnc3c2c1`, the Potency was 651 nM (active) and the cell number change was 8.7%.
With `CC(OC(=O)CNC(=O)c1ccc(Cl)cc1)C(=O)NC1CCCCC1C` (centres undefined) the cell number change was 3.37% and the lipid storage change, negative = inhibition was -18.8% [at 0.0737 µM] (inactive).
In the case of `Cc1[nH]c2ccccc2c1SCCNC(=O)c1ccc(S(=O)(=O)N2CCCC2)cc1`, the “lipid storage change, negative = inhibition” value is reported as 15.4% (inactive) and the cell number change is reported as -15.8%.
For `COc1ccc(CC(=O)OCC(=O)Nc2ccc3c(c2)OCCO3)cc1OC`, the “lipid storage change, negative = inhibition” value was 3.05% (inactive) and the cell number change was 3.44%.
With `O=C(CCn1c(=O)[nH]c2ccsc2c1=O)N1CCN(Cc2ccc3c(c2)OCO3)CC1` the “lipid storage change, negative = inhibition” value was -1.99% (inactive).
With `COc1ccc(NS(=O)(=O)c2cccc(C(=O)N3CCN(Cc4cc(OC)ccc4OC)CC3)c2)cc1` the “lipid storage change, negative = inhibition” value was -13.2% (inactive) and the cell number change was 1.47%.
With `CCOc1cccc(CNCCO)c1OCc1ccc(Cl)cc1` the “lipid storage change, negative = inhibition” value was 10.9% (inactive) and the cell number change was -0.0822%.
For `OC(CNCc1cccnc1)COc1ccc2ccccc2c1` (centres undefined), the “lipid storage change, negative = inhibition” value was -13.2% (inactive) and the cell number change was -3.7%.
With `CC(=O)Oc1ccc(N2C(=O)[C@@H]3[C@H](C2=O)[C@H]2c4ccccc4C=NN2[C@@H]3C(C)=O)cc1` the “lipid storage change, negative = inhibition” value was 5.49% (inactive) and the cell number change was 17.5%.
In the case of `CCOc1ccc(NC(=O)C2CCCN2S(=O)(=O)c2ccc(OCC)cc2)cc1` (centres undefined), the Potency is reported as 651 nM (active) and the cell number change is reported as 9.72%.
For `COc1ccccc1OCC(=O)Nc1ccc(N2CCOCC2)cc1N1CCOCC1`, the “lipid storage change, negative = inhibition” value was -21.3% (inactive) and the cell number change was 2.71%.
With `Cc1ccc(C(=O)Nc2cccc(C(F)(F)F)c2)cc1Nc1ncnc2nc[nH]c12` the “lipid storage change, negative = inhibition” value was 14.7% (inactive) and the cell number change was -0.327%.
With `O=C(Nc1ncccn1)c1ccc([N+](=O)[O-])o1` the “outcome” value was “inactive” and the cell number change was -11.9%.
With `O=[N+]([O-])c1cccc2c(S(=O)(=O)N3CCCCC3)cccc12` the “outcome” value was “inactive” and the cell number change was -7.14%.
For `Cc1ccc(OCCCC(=O)Nc2ccc(N3CCOCC3)cc2)c(C)c1`, the “outcome” value was “inactive”.
With `CCOc1ccc(NC(=O)Nc2ccc(NC(C)=O)cc2)cc1` the “lipid storage change, negative = inhibition” value was 3.13% (inactive) and the cell number change was 11%.
With `CSc1ccccc1OCc1cc(C(=O)N(C)Cc2cc(C)[nH]n2)no1` the “lipid storage change, negative = inhibition” value was -12.2% (inactive) and the cell number change was -1.8%.
In the case of `CC(C)Oc1cccc(C(=O)C2CCCN(C(=O)c3ccc4c(c3)OCO4)C2)c1` (centres undefined), the “lipid storage change, negative = inhibition” value is reported as -19.1% (inactive) and the cell number change is reported as -14.4%.
With `CC1CCCCN1C(=O)CSc1nnc2c(n1)[nH]c1ccccc12` (centres undefined) the Potency was 580 nM (active) and the cell number change was 8.97%.
In the case of `CCN(C(=O)COC(=O)c1ccc(Cl)c(N)c1)C1CCS(=O)(=O)C1` (centres undefined), the “lipid storage change, negative = inhibition” value is reported as 0.308% (inactive) and the cell number change is reported as 6.77%.
With `Cc1ccc(C2C(C#N)=C(N)N(c3ncn[nH]3)C3=C2C(=O)CC(C)(C)C3)cc1` (centres undefined) the “outcome” value was “inactive”.
Potency is read from the fitted curve at half-maximal effect.
